Results taken from publication PMC11006913.
Numbering of substitutions follows the chain as printed.

Legend:
Assay in all cases: PBM; 200 nM protein, PBS
Conditions in all cases: dsDNA, one strand shown
NKX2-4 [1] = target: T1, NKX2-4 (Homo sapiens, UniProt Q9H2Z4 175-261, P217L)
T1 sequence: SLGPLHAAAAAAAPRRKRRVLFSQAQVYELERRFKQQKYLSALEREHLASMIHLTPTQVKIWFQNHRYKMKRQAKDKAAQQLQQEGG

NKX2-4 [2] = target: T2, NKX2-4 (Homo sapiens, UniProt Q9H2Z4 175-261, T231S)
T2 sequence: T1 sequence with L43P, T57S

NKX2-4 [3] = target: T3, NKX2-4 (Homo sapiens, UniProt Q9H2Z4 175-261)
T3 sequence: T1 sequence with L43P

NKX2-4 [4] = target: T4, NKX2-4 (Homo sapiens, UniProt Q9H2Z4 175-261, R246Q)
T4 sequence: T1 sequence with L43P, R72Q

Sequence | binding signal (NKX2-4 [1]) | binding signal (NKX2-4 [2]) | binding signal (NKX2-4 [3]) | binding signal (NKX2-4 [4])
CCGGTAAC | 9.94 upbm affinity estimate (log intensity, higher = more binding, comparable within an allelic series) | 9.84 upbm affinity estimate (log intensity, higher = more binding, comparable within an allelic series) | 9.9 upbm affinity estimate (log intensity, higher = more binding, comparable within an allelic series) | 9.93 upbm affinity estimate (log intensity, higher = more binding, comparable within an allelic series)
AGTACTCA | 12.5 upbm affinity estimate (log intensity, higher = more binding, comparable within an allelic series) | 12.9 upbm affinity estimate (log intensity, higher = more binding, comparable within an allelic series) | 12.4 upbm affinity estimate (log intensity, higher = more binding, comparable within an allelic series) | 12.9 upbm affinity estimate (log intensity, higher = more binding, comparable within an allelic series)
ATCCCTCC | 9.86 upbm affinity estimate (log intensity, higher = more binding, comparable within an allelic series) | 9.87 upbm affinity estimate (log intensity, higher = more binding, comparable within an allelic series) | 9.86 upbm affinity estimate (log intensity, higher = more binding, comparable within an allelic series) | 9.77 upbm affinity estimate (log intensity, higher = more binding, comparable within an allelic series)
GTCAAGGA | 11.7 upbm affinity estimate (log intensity, higher = more binding, comparable within an allelic series) | 11.9 upbm affinity estimate (log intensity, higher = more binding, comparable within an allelic series) | 11.6 upbm affinity estimate (log intensity, higher = more binding, comparable within an allelic series) | 11.6 upbm affinity estimate (log intensity, higher = more binding, comparable within an allelic series)
GTACTCGA | 12.4 upbm affinity estimate (log intensity, higher = more binding, comparable within an allelic series) | 12.9 upbm affinity estimate (log intensity, higher = more binding, comparable within an allelic series) | 12.3 upbm affinity estimate (log intensity, higher = more binding, comparable within an allelic series) | 12.9 upbm affinity estimate (log intensity, higher = more binding, comparable within an allelic series)
TACTTCAA | 12.5 upbm affinity estimate (log intensity, higher = more binding, comparable within an allelic series) | 12.9 upbm affinity estimate (log intensity, higher = more binding, comparable within an allelic series) | 12.4 upbm affinity estimate (log intensity, higher = more binding, comparable within an allelic series) | 13 upbm affinity estimate (log intensity, higher = more binding, comparable within an allelic series)
CCGCTACC | 9.71 upbm affinity estimate (log intensity, higher = more binding, comparable within an allelic series) | 9.7 upbm affinity estimate (log intensity, higher = more binding, comparable within an allelic series) | 9.66 upbm affinity estimate (log intensity, higher = more binding, comparable within an allelic series) | 9.79 upbm affinity estimate (log intensity, higher = more binding, comparable within an allelic series)
CGATCGCA | 9.9 upbm affinity estimate (log intensity, higher = more binding, comparable within an allelic series) | 9.92 upbm affinity estimate (log intensity, higher = more binding, comparable within an allelic series) | 9.93 upbm affinity estimate (log intensity, higher = more binding, comparable within an allelic series) | 9.97 upbm affinity estimate (log intensity, higher = more binding, comparable within an allelic series)
GAAGAGTA | 11.9 upbm affinity estimate (log intensity, higher = more binding, comparable within an allelic series) | 12.2 upbm affinity estimate (log intensity, higher = more binding, comparable within an allelic series) | 11.7 upbm affinity estimate (log intensity, higher = more binding, comparable within an allelic series) | 12.2 upbm affinity estimate (log intensity, higher = more binding, comparable within an allelic series)
CTCTTGAA | 12.5 upbm affinity estimate (log intensity, higher = more binding, comparable within an allelic series) | 12.8 upbm affinity estimate (log intensity, higher = more binding, comparable within an allelic series) | 12.3 upbm affinity estimate (log intensity, higher = more binding, comparable within an allelic series) | 13 upbm affinity estimate (log intensity, higher = more binding, comparable within an allelic series)
GAGTACTC | 12.4 upbm affinity estimate (log intensity, higher = more binding, comparable within an allelic series) | 12.8 upbm affinity estimate (log intensity, higher = more binding, comparable within an allelic series) | 12.3 upbm affinity estimate (log intensity, higher = more binding, comparable within an allelic series) | 12.9 upbm affinity estimate (log intensity, higher = more binding, comparable within an allelic series)
CACCCGTA | 9.75 upbm affinity estimate (log intensity, higher = more binding, comparable within an allelic series) | 9.83 upbm affinity estimate (log intensity, higher = more binding, comparable within an allelic series) | 9.77 upbm affinity estimate (log intensity, higher = more binding, comparable within an allelic series) | 9.74 upbm affinity estimate (log intensity, higher = more binding, comparable within an allelic series)
CAGTGCGC | 9.85 upbm affinity estimate (log intensity, higher = more binding, comparable within an allelic series) | 9.8 upbm affinity estimate (log intensity, higher = more binding, comparable within an allelic series) | 9.86 upbm affinity estimate (log intensity, higher = more binding, comparable within an allelic series) | 9.79 upbm affinity estimate (log intensity, higher = more binding, comparable within an allelic series)
ACGTACTC | 11.8 upbm affinity estimate (log intensity, higher = more binding, comparable within an allelic series) | 12 upbm affinity estimate (log intensity, higher = more binding, comparable within an allelic series) | 11.7 upbm affinity estimate (log intensity, higher = more binding, comparable within an allelic series) | 11.9 upbm affinity estimate (log intensity, higher = more binding, comparable within an allelic series)
GTCTCGCA | 9.7 upbm affinity estimate (log intensity, higher = more binding, comparable within an allelic series) | 9.57 upbm affinity estimate (log intensity, higher = more binding, comparable within an allelic series) | 9.65 upbm affinity estimate (log intensity, higher = more binding, comparable within an allelic series) | 9.64 upbm affinity estimate (log intensity, higher = more binding, comparable within an allelic series)
CCGCCATA | 9.83 upbm affinity estimate (log intensity, higher = more binding, comparable within an allelic series) | 9.79 upbm affinity estimate (log intensity, higher = more binding, comparable within an allelic series) | 9.85 upbm affinity estimate (log intensity, higher = more binding, comparable within an allelic series) | 9.84 upbm affinity estimate (log intensity, higher = more binding, comparable within an allelic series)
ACGGCGAC | 9.81 upbm affinity estimate (log intensity, higher = more binding, comparable within an allelic series) | 9.82 upbm affinity estimate (log intensity, higher = more binding, comparable within an allelic series) | 9.78 upbm affinity estimate (log intensity, higher = more binding, comparable within an allelic series) | 9.81 upbm affinity estimate (log intensity, higher = more binding, comparable within an allelic series)
